Reference: PubChem BioAssay AID588342 (National Center for Advancing Translational Sciences (NCATS), 2011)
Among all 360,000 compounds or so, about 25,000 (6.9%) were called active. A call without a number means that no potency is given here. Not shown: some 9% with an inconclusive outcome. The call rests on the fitted dose curve; in most records, active means well fitted inhibition curve with a large enough effect; inconclusive means small, poorly fitted or top-dose-only effect; inactive means flat fitted curve, though single readings scatter. The sample as a whole holds a higher share of actives than the screen did.

Molecular target: Luciferin 4-monooxygenase (Photinus pyralis) (UniProt P08659)
Assay: qHTS profiling assay for firefly luciferase inhibitor/activator using purifed enzyme and Km concentrations of substrates (counterscreen for miR-21 project); further: nearly all actives have a fitted effect of over 55% in size
Settings: purified FLuc, luminescence inhibition; series mostly up to 57.5 µM
In short: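 Purified P. pyralis luciferase, 10 nM final, with Km-level 10 uM D-luciferin and 10 uM ATP in 50 mM Tris acetate pH 7.5, 10 mM Mg acetate, 0.01% Tween-20, 0.05% BSA; 6-point qHTS titration about 60 µM downward; luminescence read.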
Potency means the concentration at half of the fitted maximal effect.

Chain of Luciferin 4-monooxygenase (Photinus pyralis) (P08659 whole entry, looked up): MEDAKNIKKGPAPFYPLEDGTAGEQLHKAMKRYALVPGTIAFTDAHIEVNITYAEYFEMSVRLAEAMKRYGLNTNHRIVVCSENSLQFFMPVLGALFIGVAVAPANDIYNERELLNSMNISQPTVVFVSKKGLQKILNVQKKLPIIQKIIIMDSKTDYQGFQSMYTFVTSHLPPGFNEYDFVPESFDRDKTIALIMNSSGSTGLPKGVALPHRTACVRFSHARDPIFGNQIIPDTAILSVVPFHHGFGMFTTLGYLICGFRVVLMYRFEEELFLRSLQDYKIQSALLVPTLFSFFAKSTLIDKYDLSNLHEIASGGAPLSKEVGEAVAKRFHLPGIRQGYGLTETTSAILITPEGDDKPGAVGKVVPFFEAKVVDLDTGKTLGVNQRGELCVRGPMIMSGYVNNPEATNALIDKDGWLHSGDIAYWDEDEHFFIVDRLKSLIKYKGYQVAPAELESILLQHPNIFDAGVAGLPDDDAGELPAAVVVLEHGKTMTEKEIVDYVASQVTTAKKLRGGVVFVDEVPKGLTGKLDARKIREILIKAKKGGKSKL

| Structure (SMILES) | Potency |
| --- | --- |
| Cc1ccc(-c2nnc(Nc3cccc(Br)c3)c3ccccc23)cc1S(=O)(=O)NCC1CCCO1 (stereo not given) | inactive |
| CCOC(=O)c1cc2c(=O)n3ccccc3nc2n(CC2CCCO2)c1=NC(=O)c1ccccc1Br (stereo not given) | inactive |
| CC1CCN(C(=S)c2ccc(-c3ccc(Cl)cc3Cl)o2)CC1 | 12 µM (active) |
| CCOC(=O)c1ccccc1NC(=O)c1sc2nc(-c3ccc(F)cc3)cn2c1C | inactive |
| Cc1cc(NC(=O)COn2nnc3ccccc32)no1 | inactive |
| O=C(CCS(=O)(=O)c1ccccc1Cl)Nc1ccc(S(=O)(=O)Nc2ncccn2)cc1 | inactive |
| O=C(c1ccc(Cl)c(Cl)c1)N1CCCC1 | inactive |
| O=C(OCc1ccccc1F)c1ccc2c(c1)OCCO2 | 6.01 µM (active) |
| O=C(NC(=S)Nc1ccc(NC(=O)c2cccs2)cc1)c1ccc([N+](=O)[O-])cc1 | inactive |
| O=C(NCC1CCCO1)c1cc2c(s1)CCCC2 (stereo not given) | 12 µM (active) |
| COc1cccc(-c2nnc(SCC(=O)N3CCC(C)CC3)o2)c1 | inactive |
| Cc1ccc(NC(=O)C2CC(=O)N(c3ccc4c(c3)OCCO4)C2)cc1S(=O)(=O)N1CCCCCC1 (stereo not given) | inactive |
| CN(C(=O)COc1ncnc2c1cnn2-c1ccccc1)C1CCCCC1 | inactive |
| CCSc1nnc(NC(=O)c2ccc(C)cc2)s1 | 2.69 µM (active) |
| CC1CCN(S(=O)(=O)c2ccc3c(c2)N(CC(=O)NCc2ccccc2Cl)C(=O)CO3)CC1 | inactive |
| COc1ccc(S(=O)(=O)N2CCOCC2)cc1NC(=O)CSc1cc(C)ccc1C | inactive |
| O=C(Nc1ccc2c(c1)OCCO2)C1CCCN(c2ncccn2)C1 (stereo not given) | 0.953 µM (active) |
| COC(=O)c1ccc(NC(=O)c2ccco2)cc1 | 15.1 µM (active) |
| O=C(c1cc(-c2ccc(F)cc2)on1)N1CCN(c2ccc(F)cc2)CC1 | inactive |
| Cc1cccc(NC(=O)c2ccccc2NC(=O)C(C)(C)C)n1 | inactive |
| CCOc1cc(/C=C2\SC(N3CCCC(C)C3)=NC2=O)ccc1O (stereo not given) | 9.53 µM (active) |
| N#CCC(=O)NC1CCC(CC2CCC(NC(=O)CC#N)CC2)CC1 (stereo not given) | inactive |
| Cc1[nH]c(=O)c(C(=O)/C=C/c2ccccc2)c2c1CCCC2 | inactive |
| CCC1C(=O)c2ccccc2N(C)C1=O (stereo not given) | inactive |
| O=C(Nc1ccccc1N1CCCC1)c1ccc(F)c(S(=O)(=O)N2CCOCC2)c1 | inactive |

| Structure (SMILES) | Potency |
| --- | --- |
| Fc1ccc2[nH]c3c(N4CCN(Cc5ccc6c(c5)OCO6)CC4)ncnc3c2c1 | inactive |
| Cc1nn(CC(=O)O)c(=O)c2cc3cc(F)ccc3n12 | inactive |
| Cc1cccc(C)c1Nc1nnc(SCC(=O)Nc2sccc2C#N)s1 | inactive |
| CCN(CC)S(=O)(=O)c1ccc2c(c1)c(=O)c(C(=O)N1CCN(c3cccc(Cl)c3)CC1)cn2C | inactive |
| COc1ccc(C(=O)Nc2ccc(F)cc2F)cc1 | 10.7 µM (active) |
| COc1ccccc1-c1cc(C(F)(F)F)nc(S(=O)(=O)CCCC(=O)Nc2ccc(F)cc2F)n1 | inactive |
| Fc1ccc(CSc2nc(NCc3ccccc3)c3ccccc3n2)cc1 | inactive |
| c1ccc(CN=C2Nc3ccccc3CS2)nc1 | 12 µM (active) |
| Cc1ccc(C(=O)NC(=S)Nc2ccc(N3CCOCC3)cc2)cc1 | inactive |
| CC(=O)Nc1ccc(S(=O)(=O)N2CCn3cccc3C2C)cc1 (stereo not given) | inactive |
| COc1ccc(N2CCN(C3=NS(=O)(=O)C(c4cccc(Br)c4)=C3C)CC2)cc1 | inactive |
| O=C(CC1C(=O)N(c2ccccc2)C(=O)N1CCc1cccs1)Nc1ccc(F)cc1 (stereo not given) | inactive |
| COc1ccc(NC(=O)CSc2nnc(-c3nnn(-c4ccc(F)cc4)c3C)o2)cc1 | inactive |
| COc1ccc(OC)c(-n2nnc3c(sc4nc(C)c(Br)c(C)c43)c2=O)c1 | inactive |
| Cc1ccc(NC(=O)CCC(=O)c2ccc(Br)cc2)cc1 | inactive |
| O=Cc1ccc(OCc2cn3ccccc3n2)cc1 | 12 µM (active) |
| COc1cccc(N=C2SC(C(=O)Nc3cccc(Cl)c3)CC(=O)N2C)c1 (stereo not given) | inactive |
| Cc1ccc(OC(=O)c2c(C)nn(-c3ccccc3)c2C)cc1 | 13.5 µM (active) |
| Cc1ccc(OCC(=O)Nc2ccc(N3CCN(C(=O)c4ccco4)CC3)cc2)c(C)c1 | inactive |
| CC(=O)c1ccc(N2CCN(C(=O)c3ccc(Cl)c(S(=O)(=O)NC4CC4)c3)CC2)c(F)c1 | inactive |
| Cn1c(=O)c2c(ncn2CC(=O)Nc2cccc(C(F)(F)F)c2)n(C)c1=O | inactive |
| O=C(OCC(=O)c1c[nH]c2ccccc12)c1cccc(O)c1 | 9.53 µM (active) |
| COc1ccccc1N1CCN(c2ncnc3onc(-c4ccc(F)cc4)c23)CC1 | inactive |
| CCOC(=O)c1ccc(NC(=O)CCS(=O)(=O)c2ccc(C)cc2)cc1 | inactive |
| CCOC(=O)c1c(C)[nH]c(C(=O)NCCN2CCOCC2)c1C | inactive |

| Structure (SMILES) | Potency |
| --- | --- |
| COC(=O)C1(C)NC(c2ccc(C)cc2)C2C(=O)N(c3ccc(F)cc3)C(=O)C21 (stereo not given) | inactive |
| Cc1cnc(NC(=O)c2ccccn2)s1 | 2.69 µM (active) |
| COc1ccc(-c2cc3ccc(OCc4nn[nH]n4)cc3oc2=O)cc1 | 1.69 µM (active) |
| Cc1cccn2c(=O)c(/C=C3\SC(=S)N(CC(C)C)C3=O)c(NCCCOC(C)C)nc12 | inactive |
| CC(=O)Nc1cccc(-c2nc3ccccc3s2)c1C | 6.01 µM (active) |
| CCn1cc(C(=O)NCc2ccc(C)cc2)c(=O)c2cc(S(=O)(=O)N3CCc4ccccc4C3)ccc21 | inactive |
| CCC(=O)Nc1cccc(C2=NOC3(C2)C[C@@H](C(N)=O)N(C(=O)c2cc([N+](=O)[O-])cc([N+](=O)[O-])c2C)C3)c1 (stereo not given in full) | inactive |
| O=C(NCCCO)C(=O)Nc1c2c(nn1-c1ccc(F)cc1)CSC2 | inactive |
| Cn1ccc(NC(=O)Nc2ccc(Cl)cc2)n1 | 16.9 µM (active) |
| O=C(CC1N=C2c3ccccc3N=C(SCc3ccc(F)cc3)N2C1=O)NCc1cccs1 (stereo not given) | inactive |
| N#CC(=C1SC=CS1)c1nc(-c2ccccc2)cs1 | 7.57 µM (active) |
| Cc1ccc(-c2nc3ccccn3c2Nc2c(C)cccc2C)o1 | inactive |
| CCOC(=O)c1ccc(CSc2nnc3cc(C)c4ccccc4n23)cc1 | inactive |
| Cc1cc(NC(=O)c2ccco2)c(=O)n(Cc2c(F)cccc2Cl)c1 | inactive |
| Cc1ccc2oc3c(c(=O)c2c1)C(c1ccc([N+](=O)[O-])cc1)N(CCCN1CCOCC1)C3=O (stereo not given) | inactive |
| CCc1c(C)sc(NC(=O)c2cccs2)c1C(N)=O | 6.75 µM (active) |
| COC(=O)c1cc(NC(=O)C2C3C=CC(C3)C2C(=O)O)cc(C(=O)OC)c1 (stereo not given) | inactive |
| CC1Cc2ccccc2N1S(=O)(=O)c1cccc(C(=O)NCC(c2ccco2)N2CCCC2)c1 (stereo not given) | inactive |
| O=C(O)c1ccc2c(c1)N(Cc1ccc(F)cc1)C(=O)c1ccccc1S2=O (stereo not given) | inactive |
| Cc1cc(F)ccc1NS(=O)(=O)c1ccc(-n2cccn2)cc1 | inactive |
| Cc1ccccc1NC(=S)NC(=O)Cc1ccc(Cl)cc1 | inactive |
| COC(=O)NNC(=O)C1CCC(C)CC1 (stereo not given) | inactive |
| Cc1c(C(N)=O)sc2ncn(CCOc3ccccc3)c(=O)c12 | inactive |
| CCOc1ccc(-c2n[nH]c3c2C(c2ccccc2OC)N(c2ccc(Br)cc2)C3=O)cc1 (stereo not given) | inactive |
| Cc1ccc(CN(C(=O)c2ccccc2[N+](=O)[O-])c2ccccn2)cc1 | inactive |

| Structure (SMILES) | Potency |
| --- | --- |
| COc1ccc(N(Cc2ccccc2)S(=O)(=O)c2cccc(C(=O)O)c2)cc1 | inactive |
| Cc1ccc(C(=O)Nc2ccn(C)n2)cc1 | inactive |
| CC(C)(C)NS(=O)(=O)c1ccc(NC(=O)NC2CCCCC2)cc1 | inactive |
| COc1cccc(CNC(=O)CCc2nc(-c3ccc(C)cc3)no2)c1 | inactive |
| CCCN1C(=O)C(Cc2nc3ccccc3c(=O)n2-c2ccccc2)c2cc(C)ccc21 (stereo not given) | inactive |
| O=C(c1cc(-c2ccc(O)cc2)on1)N1CCOCC1 | 9.53 µM (active) |
| Cc1cc(C)c(OCC(=O)N/N=C/c2ccco2)c(C)c1 | inactive |
| CS(=O)(=O)Nc1ccc(C(=O)N2CCCC2)cc1 | inactive |
| COc1ccc(OC)c(-c2nc(C(N)=O)c3c(n2)n(-c2ccc4c(c2)OCO4)c(=O)n3C)c1 | inactive |
| CCOc1ccccc1NC(=O)Cn1c2ncccc2c(=O)n1-c1ccc(C)c(C)c1 | inactive |
| NNC(=O)c1ccc(Cl)cc1Cl | inactive |
| COc1cc2nc(NCC(C)c3ccccc3)n3nc(-c4ccccc4)nc3c2cc1OC (stereo not given) | inactive |
| Cc1ccc(C(=O)O/N=C(\N)c2ccccn2)cc1Cl | 0.169 µM (active) |
| COC(=O)c1c(-c2ccc(C)cc2)csc1N | inactive |
| O=C(C(=O)N1CCc2ccccc2C1)N1CCc2ccccc2C1 | inactive |
| O=C1NNC(c2ccccc2)=N/C1=C\c1ccc(Cl)cc1 | inactive |
| COc1ccc(-c2noc(-c3ccc(C)cc3)n2)cc1 | 1.51 µM (active) |
| O=C(Cn1c(=O)sc2ccccc21)Nc1nc2c(s1)CCCC2 | inactive |
| O=C(NNC(=O)c1cc2c(s1)CCCC2)c1ccccc1 | 26.9 µM (active) |
| CC(C)(C)c1ccc(C(=O)Nc2ccc3c(c2)CCCN3C(=O)c2cccs2)cc1 | inactive |
| CN(C)S(=O)(=O)c1cc(C(=O)Nc2ccn(C)n2)c(Cl)cc1Cl | inactive |
| Cc1cccc(NS(=O)(=O)c2cc(Cl)ccc2Cl)n1 | inactive |
| CCN(C(=O)COC(=O)c1sccc1C)c1c(N)n(Cc2ccccc2)c(=O)[nH]c1=O | inactive |
| O=C(Nc1ccncc1)c1cc2ccccc2o1 | 12 µM (active) |
| CSc1ccc(C#N)cc1NC(=O)c1ccc(Cl)cc1 | inactive |
